# Experimental data as given in PubChem BioAssay (NCI).
# This is part of a sample that, as a whole, favours compounds with a hit. Of some 83,000 tested, about 20% had one in any assay.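 Single-concentration screen, 48 h exposure, 96-well plates. Endpoint: percent growth. Below 10 = active.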 Unmarked numbers belong to inactive results. The source made the active and inactive calls.
# What was measured:
# Test in all cases: NCI-60 one-dose screen, 48 h (100 = growth as untreated, 0 = no growth, -100 = all killed)
# NCI-H23 lung = details: 10 µM unless noted
# NCI-H226 lung = details: 10 µM unless noted
# NCI-H322M lung = details: 10 µM unless noted
# HOP-62 NSCLC = details: 10 µM unless noted
# NCI-H460 lung = details: 10 µM unless noted
# HOP-92 NSCLC = details: 10 µM unless noted
# NCI-H522 lung = details: 10 µM unless noted
# A549/ATCC NSCLC = details: 10 µM unless noted
# 786-0 renal = details: 10 µM unless noted
# COLO 205 colon = details: 10 µM unless noted
# DU-145 prostate = details: 10 µM unless noted
# K-562 leukemia = details: 10 µM unless noted
# MALME-3M melanoma = details: 10 µM unless noted
# MDA-MB-231 breast = details: 10 µM unless noted
# RXF 393 renal = details: 10 µM unless noted
# SF-268 CNS = details: 10 µM unless noted
# SF-295 CNS = details: 10 µM unless noted
# SF-539 CNS = details: 10 µM unless noted
# UACC-257 melanoma = details: 10 µM
# M14 melanoma = details: 10 µM unless noted
Compound,growth (NCI-H23 lung),growth (NCI-H226 lung),growth (NCI-H322M lung),growth (HOP-62 NSCLC),growth (NCI-H460 lung),growth (HOP-92 NSCLC),growth (NCI-H522 lung),growth (A549/ATCC NSCLC),growth (786-0 renal),growth (COLO 205 colon),growth (DU-145 prostate),growth (K-562 leukemia),growth (MALME-3M melanoma),growth (MDA-MB-231 breast),growth (RXF 393 renal),growth (SF-268 CNS),growth (SF-295 CNS),growth (SF-539 CNS),growth (UACC-257 melanoma),growth (M14 melanoma)
COc1ccc(C(=O)c2cc(OC)c(OC)c(OC)c2)cc1/C=C/C(=O)c1ccc(O)cc1,18.5%,58.5%,70.7%,88.9%,9.99% (active),42.8%,-79.3% (active),68.9%,26.4%,54.3%,26.4%,19%,91.6%,35%,35.1%,12.8%,29.9%,0.251% (active),36%,15.8%
COc1ccc(S(=O)(=O)NCCNc2nccc(-c3c(-c4ccccc4)nc4sccn34)n2)cc1,37%,13.2%,45.9%,64.4%,23.6%,48.9%,41%,18.4%,32%,1.41% (active),20.2%,18.5%,60.9%,36.6%,30.8%,20.5%,16.6%,45.3%,46%,29.4%
CCNC(=O)C1CCCN1C(=O)C(CCCN=C(N)N)NC(=O)C(CC(C)C)NC(=O)C(CC(C)C)NC(=O)C(Cc1ccc(O)cc1)NC(=O)C(CO)NC(=O)C(Cc1c[nH]c2ccccc12)NC(=O)C(Cc1cnc[nH]1)NC(=O)C1CCC(=O)N1 (configuration not stated),87.8%,111%,119%,96.8%,107%,92%,74.1%,81.6%,104%,94.9%,135%,73.5%,122%,112%,28.4%,100%,122%,96.1%,83.8%,102%
Cc1ccc(Cn2c(-c3cccs3)nc3ccccc32)cc1,96.2%,77.3%,92%,105%,88%,72.5%,85.1%,74.2%,99%,110%,110%,5.16% (active),120%,96.2%,92.5%,104%,72%,102%,89.9%,107%
CC[C@H](C)[C@H]1NC(=O)[C@@H](N[C@](C)(O)[C@@H](N)CC(C)C)[C@@H](C)OC(=O)[C@H](Cc2ccc(OC)cc2)N(C)C(=O)[C@@H]2CCCN2C(=O)[C@H](CC(C)C)NC(=O)[C@@H](C)C(=O)[C@H](C(C)C)OC(=O)C[C@@H]1O,-29.6% (active),-11.1% (active),-22.4% (active),-31.1% (active),-11.8% (active),-14.1% (active),-37.7% (active),-22.7% (active),-25.5% (active),-65.1% (active),-17.5% (active),2.2% (active),-21.4% (active),-15.8% (active),-33.1% (active),-1.13% (active),-52.1% (active),-27.6% (active),-24.7% (active),-75.3% (active)
CCN(CC)CCC(=O)c1cccc2ccccc12,95.3%,104%,103%,112%,110%,99.4%,9.95% (active),98.6%,102%,124%,108%,89.6%,98.6%,94.8%,102%,109%,101%,92.4%,–,111%
CC(=O)N1Cc2ccccc2C(C)Cc2cc(Cl)ccc21 (configuration not stated),106%,117%,97.9%,102%,105%,99.3%,95.8%,96.5%,95.9%,117%,114%,102%,103%,102%,124%,104%,110%,107%,–,103%
C[N+](C)(C)c1ccc(CC2c3ccccc3-c3ccccc32)cc1,78.5%,82.2%,87.8%,38.9%,87.3%,28.8%,59.9%,62%,73.9%,59.8%,101%,70.6%,74.9%,74.7%,103%,42.4%,79.1%,25.5%,–,75.4%
